Activity calls are given as the source filed them. The calls were made as follows: active = hit-call score of the fitted dose curve at least 0.9, where 1 is the maximum; inactive = score below 0.9.

What all share (conditions): mRNA level, 48 h; actives raise or lower the signal
Read-out in experiment [1]: growth arrest and DNA damage 45 (GADD45B), GADD45B (gene 4616)
Nature of the experiment: LTEA_HepaRG_GADD45B: Life Technologies and Expression Analysis (LTEA) Assay for growth arrest and DNA damage 45 (GADD45B) using HepaRG (AID 2283461). The essentials: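 Differentiated HepaRG cells, plated 48 h then switched to serum-free induction medium, were exposed 48 h in duplicate to eight half-log concentrations from 100 uM in 0.5% DMSO; mRNA quantified by qRT-PCR, normalized to ACTB/GAPDH/POLR2A, bidirectional fit versus DMSO.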

Read-out in experiment [2]: ABC Transporter (ABCC3), ABCC3 (gene 8714)
Nature of the experiment: LTEA_HepaRG_ABCC3: Life Technologies and Expression Analysis (LTEA) Assay for ABC Transporter (ABCC3) using HepaRG (AID 2283462). The procedure, abridged:
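HepaRG cells in serum-free induction medium were exposed for 48 h in duplicate to 8-point half-log concentrations topping at 100 uM in 0.5% DMSO. ABCC3 mRNA was measured by qRT-PCR normalized to ACTB, GAPDH and POLR2A, with bidirectional fitting versus DMSO.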

Read-out in experiment [3]: ABC Transporter (ABCB11), ABCB11 (gene 8647)
Nature of the experiment: LTEA_HepaRG_ABCB11: Life Technologies and Expression Analysis (LTEA) Assay for ABC Transporter (ABCB11) using HepaRG (AID 2283463). The essentials:
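HepaRG, 48 h exposure, 8-pt half-log CRC top 100 uM, 0.5% DMSO vehicle, duplicates. Readout: TaqMan qRT-PCR of ABCB11 mRNA, housekeeping-normalized (ACTB/GAPDH/POLR2A). Bidirectional fit vs DMSO baseline.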

Read-out in experiment [4]: ABC Transporter (ABCC2), ABCC2 (gene 1244)
Nature of the experiment: LTEA_HepaRG_ABCC2: Life Technologies and Expression Analysis (LTEA) Assay for ABC Transporter (ABCC2) using HepaRG (AID 2283464). The essentials: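 HepaRG cells were plated 48 h, switched to serum-free induction medium, then exposed in duplicate for 48 h to 8 concentrations (top 100 uM, half-log steps, 0.5% DMSO). ABCC2 mRNA was measured by qRT-PCR normalized to ACTB/GAPDH/POLR2A; bidirectional fitting versus DMSO.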

Read-out in experiment [5]: Broad substrate specificity ATP-binding cassette transporter ABCG2 (Homo sapiens) (UniProt Q9UNQ0)
Nature of the experiment: LTEA_HepaRG_ABCG2: Life Technologies and Expression Analysis (LTEA) Assay for ABC Transporter (ABCG2) using HepaRG (AID 2283465). The procedure, abridged: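 HepaRG, 48 h exposure, 8-pt half-log series from 100 uM, 0.5% DMSO vehicle, duplicates. Readout: ABCG2 transcript by qRT-PCR (Fluidigm array), housekeeping-normalized; bidirectional curve fit relative to DMSO baseline.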

Read-out in experiment [6]: ATP-citrate lyase (ACLY), ACLY (gene 47)
Nature of the experiment: LTEA_HepaRG_ACLY: Life Technologies and Expression Analysis (LTEA) Assay for ATP-citrate lyase (ACLY) using HepaRG (AID 2283466). The essentials:
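qRT-PCR readout of ACLY transcript after 48 h chemical treatment of HepaRG cells; expression normalized to three housekeeping genes. Eight-point half-log series, highest 100 uM, 0.5% DMSO vehicle. Gain or loss fitted against DMSO baseline.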

Read-out in experiment [7]: Peroxisomal acyl-coenzyme A oxidase 1 (ACOX1) gene, ACOX1 (gene 51)
Nature of the experiment: LTEA_HepaRG_ACOX1: Life Technologies and Expression Analysis (LTEA) Assay for Peroxisomal acyl-coenzyme A oxidase 1 (ACOX1) gene using HepaRG (AID 2283467). The procedure, abridged: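 HepaRG, 48 h chemical exposure, 8-pt half-log series from 100 uM top, 0.5% DMSO vehicle, duplicates. Readout: ACOX1 mRNA by Fluidigm qRT-PCR, housekeeping-normalized; bidirectional fit vs DMSO baseline.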

Read-out in experiment [8]: Alkaline Phosphatase, Placental (ALPP) gene, ALPP (gene 250)
Nature of the experiment: LTEA_HepaRG_ALPP: Life Technologies and Expression Analysis (LTEA) Assay for Alkaline Phosphatase, Placental (ALPP) gene using HepaRG (AID 2283468). The essentials: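 Differentiated human HepaRG cells were plated and cultured 48 h, then exposed in duplicate for 48 h in serum-free induction medium to eight half-log concentrations from 100 uM in 0.5% DMSO. ALPP mRNA was measured by TaqMan qRT-PCR, normalized to ACTB, GAPDH, POLR2A.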

Read-out in experiment [9]: Bcl-2 (BAX) gene, BAX (gene 581)
Nature of the experiment: LTEA_HepaRG_BAX: Life Technologies and Expression Analysis (LTEA) Assay for Bcl-2 (BAX) gene using HepaRG (AID 2283470). The essentials:
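Cells were thawed, plated for 48 h, moved to serum-free induction medium and dosed for 48 h (highest concentration 100 uM, half-log steps, 0.5% DMSO). Total RNA was then analysed for BAX expression by qRT-PCR.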

Read-out in experiment [10]: Alpha-fetoprotein (AFP) gene, AFP (gene 174)
Nature of the experiment: LTEA_HepaRG_AFP: Life Technologies and Expression Analysis (LTEA) Assay for Alpha-fetoprotein (AFP) gene using HepaRG (AID 2283472). The procedure, abridged:
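Chemicals were tested on differentiated HepaRG cells for 48 hours at eight concentrations up to 100 uM, with 0.5% DMSO as vehicle. AFP expression was then quantified by qRT-PCR and analyzed for gain or loss relative to DMSO.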

Read-out in a further experiment: BCL2L11 (gene 10018)
Nature of the experiment: LTEA_HepaRG_BCL2L11: Life Technologies and Expression Analysis (LTEA) Assay for Bcl-2 (BCL2L11) gene using HepaRG (AID 2283473). The procedure, abridged: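 Differentiated human HepaRG cells in serum-free induction medium were exposed in duplicate for 48 h to eight concentrations (top 100 uM, half-log steps, 0.5% DMSO). BCL2L11 mRNA was quantified by TaqMan qRT-PCR, normalized to ACTB/GAPDH/POLR2A, bidirectional fit versus DMSO.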

Read-out in experiment [11]: Apolipoprotein A-V (APOA5) gene, APOA5 (gene 116519)
Nature of the experiment: LTEA_HepaRG_APOA5: Life Technologies and Expression Analysis (LTEA) Assay for Apolipoprotein A-V (APOA5) gene using HepaRG (AID 2283474). The essentials: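 Differentiated human HepaRG cells were exposed in duplicate for 48 h to eight half-log concentrations from 100 uM in 0.5% DMSO. APOA5 mRNA was quantified by TaqMan qRT-PCR, normalized to ACTB, GAPDH and POLR2A, and fitted bidirectionally against DMSO.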

Read-out in experiment [12]: Apoptosis regulator Bcl-2 (Homo sapiens) (UniProt P10415)
Nature of the experiment: LTEA_HepaRG_BCL2: Life Technologies and Expression Analysis (LTEA) Assay for Bcl-2 gene using HepaRG (AID 2283475). The procedure, abridged:
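Plated human HepaRG cells are exposed to test chemicals for 48 h across eight concentrations from 100 uM downward in half-log steps (0.5% DMSO). BCL2 expression is then measured by qRT-PCR with housekeeping normalisation and fitted bidirectionally against vehicle.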

Read-out in experiment [13]: Bcl-2 (BID) gene, BID (gene 637)
Nature of the experiment: LTEA_HepaRG_BID: Life Technologies and Expression Analysis (LTEA) Assay for Bcl-2 (BID) gene using HepaRG (AID 2283476). The essentials:
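Cells are plated, cultured 48 h, switched to serum-free induction medium, then dosed 48 h (100 uM top, half-log steps, 0.5% DMSO). RNA is isolated and BID expression read by qRT-PCR.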

Read-out in another experiment: Caspase-3 (Homo sapiens) (UniProt P42574)
Nature of the experiment: LTEA_HepaRG_CASP3: Life Technologies and Expression Analysis (LTEA) Assay for cysteine-aspartic acid protease (CASP3) using HepaRG (AID 2283477). The procedure, abridged:
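Differentiated human HepaRG cells in serum-free induction medium were exposed 48 h to 8-point half-log concentrations from 100 uM (0.5% DMSO vehicle). CASP3 mRNA was measured by qRT-PCR, normalised to ACTB, GAPDH and POLR2A, with bidirectional fitting against DMSO.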

Read-out in experiment [14]: Cytochrome P450 (CYP24A1), CYP24A1 (gene 1591)
Nature of the experiment: LTEA_HepaRG_CYP24A1: Life Technologies and Expression Analysis (LTEA) Assay for Cytochrome P450 (CYP24A1) using HepaRG (AID 2283478). The procedure, abridged: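 Differentiated HepaRG cells, pre-cultured 48 h, were exposed in duplicate for 48 h in serum-free induction medium to 8 half-log concentrations (top 100 uM, 0.5% DMSO). CYP24A1 mRNA was quantified by TaqMan qRT-PCR, normalized to ACTB/GAPDH/POLR2A, fitted bidirectionally versus DMSO.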

Read-out in experiment [15]: Cytochrome P450 (CYP1A2), CYP1A2 (gene 1544)
Nature of the experiment: LTEA_HepaRG_CYP1A2: Life Technologies and Expression Analysis (LTEA) Assay for Cytochrome P450 (CYP1A2) using HepaRG (AID 2283479). The essentials:
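Differentiated human HepaRG cells in serum-free induction medium were exposed in duplicate for 48 h to 8-point half-log concentrations up to 100 uM in 0.5% DMSO. CYP1A2 mRNA measured by qRT-PCR, normalized to ACTB, GAPDH, POLR2A; bidirectional fit vs DMSO.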

Read-out in experiment [16]: cysteine-aspartic acid protease (CASP8), CASP8 (gene 841)
Nature of the experiment: LTEA_HepaRG_CASP8: Life Technologies and Expression Analysis (LTEA) Assay for cysteine-aspartic acid protease (CASP8) using HepaRG (AID 2283480). The essentials:
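qRT-PCR readout of CASP8 mRNA, normalized to three housekeeping genes, after 48 h chemical exposure of HepaRG cells; 8-point half-log series, top 100 uM, 0.5% DMSO vehicle. Bidirectional curve fitting against DMSO baseline.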

Read-out in experiment [17]: adenosine kinase (ADK) gene, ADK (gene 132)
Nature of the experiment: LTEA_HepaRG_ADK: Life Technologies and Expression Analysis (LTEA) Assay for adenosine kinase (ADK) gene using HepaRG (AID 2283471). The procedure, abridged: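 ADK expression quantified by qRT-PCR, normalised to three housekeeping genes, after 48 h exposure of HepaRG cells to eight concentrations (top 100 uM, half-log steps, duplicate, 0.5% DMSO). Up- or down-regulation fitted relative to vehicle.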

Sequence of Apoptosis regulator Bcl-2 (Homo sapiens) (P10415 whole entry, looked up): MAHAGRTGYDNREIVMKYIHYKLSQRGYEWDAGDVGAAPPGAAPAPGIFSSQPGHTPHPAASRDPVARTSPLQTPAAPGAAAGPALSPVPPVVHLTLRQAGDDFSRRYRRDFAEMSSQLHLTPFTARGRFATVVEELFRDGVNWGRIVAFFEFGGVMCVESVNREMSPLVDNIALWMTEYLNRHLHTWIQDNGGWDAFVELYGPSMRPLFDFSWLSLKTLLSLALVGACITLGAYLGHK
Sequence of Broad substrate specificity ATP-binding cassette transporter ABCG2 (Homo sapiens) (Q9UNQ0 whole entry, looked up): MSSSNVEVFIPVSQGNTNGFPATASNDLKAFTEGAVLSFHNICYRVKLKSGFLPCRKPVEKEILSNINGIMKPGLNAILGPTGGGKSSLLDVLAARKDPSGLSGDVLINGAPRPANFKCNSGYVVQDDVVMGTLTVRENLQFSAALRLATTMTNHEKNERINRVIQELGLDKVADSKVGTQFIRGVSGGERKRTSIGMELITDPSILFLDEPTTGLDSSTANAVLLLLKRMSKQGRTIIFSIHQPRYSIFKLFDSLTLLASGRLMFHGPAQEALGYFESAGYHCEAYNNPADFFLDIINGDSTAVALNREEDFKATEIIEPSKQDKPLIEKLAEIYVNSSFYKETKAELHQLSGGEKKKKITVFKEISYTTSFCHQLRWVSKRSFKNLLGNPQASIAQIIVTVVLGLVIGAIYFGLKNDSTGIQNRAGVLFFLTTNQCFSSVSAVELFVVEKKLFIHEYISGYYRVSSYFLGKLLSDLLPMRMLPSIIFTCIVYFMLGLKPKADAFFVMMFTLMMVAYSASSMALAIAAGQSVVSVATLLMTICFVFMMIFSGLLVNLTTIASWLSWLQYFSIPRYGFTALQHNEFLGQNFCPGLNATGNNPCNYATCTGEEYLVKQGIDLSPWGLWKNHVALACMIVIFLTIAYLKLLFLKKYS
Sequence of Caspase-3 (Homo sapiens) (P42574 whole entry, looked up): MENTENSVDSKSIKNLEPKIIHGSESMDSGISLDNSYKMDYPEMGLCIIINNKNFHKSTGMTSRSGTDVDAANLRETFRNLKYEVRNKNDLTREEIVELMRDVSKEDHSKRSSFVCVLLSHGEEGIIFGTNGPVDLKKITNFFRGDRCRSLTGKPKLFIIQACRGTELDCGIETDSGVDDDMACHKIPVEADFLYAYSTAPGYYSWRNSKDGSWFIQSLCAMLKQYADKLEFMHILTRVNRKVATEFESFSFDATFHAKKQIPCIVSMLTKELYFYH

Consider `CNC(C)=O`, for which the call in experiment [1], in experiment [2], in [3], in [4], in experiment [5] and in experiment [6] was inactive. For the same molecule, the call (in experiment [7]; in experiment [8]; in experiment [9]; in experiment [10]; with BCL2L11 (gene 10018); in experiment [11]) was inactive. Also, the call (in experiment [12]; in [13]; in the experiment with Caspase-3 (Homo sapiens); in [14]; in [15]; in experiment [16]) was inactive.

Regarding `COS(C)(=O)=O`, the result in experiment [1], in experiment [2], in experiment [3], in experiment [4], in [5] and in experiment [6] was inactive. Besides, the molecule was classed as inactive (in experiment [7]; in experiment [8]; in experiment [9]; in experiment [17]; in experiment [10]; in the experiment with BCL2L11 (gene 10018)). Besides, the molecule was classed as inactive (in experiment [11]; in [12]; in experiment [13]; with Caspase-3 (Homo sapiens); in [14]; in experiment [15]). In addition, the result in experiment [16] was inactive.

As to `O=C1CN(N=Cc2ccc([N+](=O)[O-])o2)C(=O)N1`, the molecule was called inactive in experiment [1], in experiment [2], in experiment [4], in [6], in experiment [7] and in [9]. Also, the call (in [10]; with BCL2L11 (gene 10018); in [11]; in [13]; in the experiment with Caspase-3 (Homo sapiens); in [14]) was inactive. Besides, the outcome in experiment [15] and in experiment [16] was inactive. The AC50 in experiment [3] was 27.7 µM (active); in [5], 50 µM (active); in experiment [8], 75 µM (active); in [12], 80.7 µM (active).

Broadly, the AC50 is the concentration giving half of the maximal activity seen.
